Values without a mark were called inactive. Results filed as inconclusive are left out. The source made the active and inactive calls. Unless noted, the call rests on the fitted dose curve; in most records, active means well fitted curve in the direction sought with a large enough effect; inconclusive means small, poorly fitted or top-dose-only effect, or another doubt; inactive means no such curve, though single readings can be large; an effect the other way counts as inactive or inconclusive. Bounds are passed on as bounds.

The nature of assay [1]: AP1 Signaling Pathway (AID 357; active means well fitted curve in either direction with a large enough effect, not every such curve was filed as active; further: on the % scale 0 is the no-effect control and ±100 the full control effect). As to conditions: ME-180 AP-1-bla reporter, EGF-induced, beta-lactamase ratio, 5 h; at 7.69 µM (top of the series) unless noted. The method in brief:
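AP-1-bla ME-180 cells with beta-lactamase reporter under AP-1 response element, stimulated with EC50 EGF; compounds titrated, 5 hours at 37 degrees Celsius. CCF4 read at 460/530 nm ratio; positive and negative modulators judged by AC50.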

Assay [2] deals with Cytochrome P450 1A2 (Homo sapiens) (UniProt P05177). Briefly: p450-cyp1a2 (AID 410; calls by dose curve; further: potency means the concentration at half of the fitted maximal effect;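 on activity change, negative = inhibition: -100% = full effect of reference inhibitor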). The settings on record: recombinant CYP1A2, luciferin-ME demethylation, luminescence; series mostly up to 11.4 µM. The method in brief:
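20nM CYP1A2 with 100uM Luciferin-ME (at Km) in 100mM KPO4; compound preincubated 10 min, NADPH regeneration added, 60 min at room temperature. Luciferin quantified by luminescence after detection reagent; normalized to 57 uM furafylline.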

A short description of assay [3]: NFAT Signaling Pathway (AID 444; active means well fitted curve in either direction with a large enough effect, not every such curve was filed as active;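 further: carbachol stimulus at about its EC50 of 1 µM final; on the % scale 0 is the no-effect control and ±100 the full control effect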). The settings on record: Jurkat NFAT-bla M1, carbachol, beta-lactamase ratio, 5 h; at 7.69 µM (top of the series) unless noted. The method in brief: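 Read-out: CCF4 FRET ratio (460 nm/530 nm) after 1 h RT dye loading, used for %activity and AC50 from titration series. Cells: Jurkat NFAT-β-lactamase/M1 line, treated with compound plus 1 uM carbachol for 5 h, 37 °C.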

A short description of assay [4]: Stat Signaling Pathway (AID 446; active means well fitted curve in either direction with a large enough effect, not every such curve was filed as active;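 further: ME-180 cervical cancer cells given 40 pM IL-6 alongside compound; SIE-controlled beta-lactamase reporter measured as 460/530 nm FRET emission ratio; on the % scale 0 is the no-effect control and ±100 the full control effect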). The settings on record: ME-180 SIE beta-lactamase reporter, IL-6 stimulated, 5 h; at 7.69 µM (top of the series) unless noted. The gist of the method:
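Reporter line: ME-180 cervical carcinoma, SIE-beta-lactamase. Treatment: compound with 40 pM IL-6, 5 hrs, 37 C, in low-serum OPTI-MEM with 10 mM HEPES pH 7.3. Detection: 460/530 nm fluorescence.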

The target in assay [5] is Glucocorticoid receptor (Homo sapiens) (UniProt P04150). Briefly: GR-GFP Redistribution (AID 450;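 active means compounds whose dose series gives a full or clear partial fitted curve of increased nuclear translocation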; further: potency means the concentration at half of the fitted maximal effect). As to conditions: U2OS GR-GFP nuclear translocation, laser cytometry, 2 h.
The target is the same in assay [6]. Briefly: GR-EFC Redistribution (AID 451; calls by dose curve; further: potency means the concentration at half of the fitted maximal effect). As to conditions: CHO-K1 GR-EFC translocation, beta-gal luminescence, 2 h. The gist of the method:
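Translocation of GR-ED fusion to nuclear EA restores b-gal, read by luminescence after 1 h room-temperature detection. Engineered CHO-K1 biosensor cells, 1,000/well, exposed 2 h at 37 C to titrations up to 46 uM final.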

Assay [7] deals with Mitogen-activated protein kinase 10 (Mus musculus) (UniProt Q61831). Briefly: JNK3 AlphaScreen Assay (AID 530; active means well fitted curve in either direction with a large enough effect, not every such curve was filed as active;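 further: kinase came from lysate of stimulated human HepG2 cells; signal reports phosphorylation of biotinylated GST-cJun 1-79 at Ser73 with 10 µM ATP; on the % scale 0 is the no-effect control and ±100 the full control effect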). As to conditions: JNK3 lysate, c-Jun phosphorylation; series mostly up to 57.1 µM. The method in brief: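 Compound titrations were preincubated 15 minutes at room temperature with substrate, antibody and pre-activated JNK3-containing HepG2 lysate. Reactions were started with 10 uM ATP and stopped with EDTA-containing bead buffer for AlphaScreen detection.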
Background: Bead proximity is the source of the signal in Alpha formats.

In assay [8] the target is 3',5'-cyclic-AMP phosphodiesterase 4B (Homo sapiens) (UniProt Q07343). Briefly: qHTS Assay for Inhibitors of PDE-IV (AID 607; active means well fitted activation curve with a large enough effect in the main read-out, with a control signal flat, not every such curve was filed as active; further: % of control where 0% means no effect). As to conditions: HEK293 ACTOne CNG channel cells, membrane potential fluorescence; series mostly up to 22.9 µM. The gist of the method:
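Cell-based read-out of cAMP via a modified cyclic nucleotide-gated channel and membrane potential dye (535/590 nm) in HEK293 cells expressing PDE4 endogenously. Compounds tested up to 22.9 uM final; 100 uM RO 20-1724 reference.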
In general terms: qHTS replaces the single test concentration by a dilution series.

For assay [9], the target named is Cytochrome P450 2C19 (Homo sapiens) (UniProt P33261). Briefly: qHTS Assay for Inhibitors and Substrates of Cytochrome P450 2C19 (AID 899). Further: on the % scale 0 is the no-effect control and ±100 the full control effect; nearly all actives have a fitted effect of over 60% in size. As to conditions: recombinant CYP2C19, luciferin-H EGE luminescence; series mostly up to 11.4 µM. The gist of the method: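 Luminescence readout of luciferin formed from 10uM Luciferin-H EGE (KM level) by 5 nM CYP2C19 in 50mM KPO4. 60 min NADPH-driven reaction at 37C after 10 min compound preincubation; data scaled to 57uM ketoconazole inhibition.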

For assay [10], the target named is Guanine nucleotide-binding protein G(i) subunit alpha-1 (Homo sapiens) (UniProt P63096). Briefly: qHTS Assay for Inhibitors of RGS12 GoLoco Motif Activity (Green Fluorophore) (AID 879).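 Further: 0% = labeled peptide with Gαi1 and full inhibition = labeled peptide alone without protein; negative values mean loss of peptide binding seen as reduced polarization.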 As to conditions: Galphai1/FITC-RGS12 GoLoco peptide, fluorescence polarization; series mostly up to 57.1 µM. The gist of the method:
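Fluorescence polarization assay: 50 nM Gαi1 with 10 nM FITC-labeled RGS12 GoLoco peptide in 10 mM Tris pH 7.5, 150 mM NaCl, 0.1 mM GDP, 0.05% NP40, 10 min at room temperature with compound.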

For assay [11], the target named is Cytochrome P450 3A4 (Homo sapiens) (UniProt P08684). Briefly: qHTS Assay for Activators of Cytochrome P450 3A4 (AID 885). Further: nearly all actives have a fitted effect of over 65% in size. As to conditions: recombinant CYP3A4, Luciferin-PPXE luminescence, 60 min; series mostly up to 57.1 µM. The gist of the method: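 Signal was normalized against complete inhibition by 57 uM ketoconazole. The reaction used 20nM CYP3A4 with 25uM Luciferin-PPXE, 10-min compound preincubation and a 60-min NADPH-supported step at RT.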

For assay [12], the target named is Pyruvate kinase (Leishmania mexicana) (UniProt Q27686). Briefly: qHTS Validation Assay for Inhibitors of Leishmania Mexicana Pyruvate Kinase (AID 945).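 Further: 0% = DMSO only neutral control wells.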 As to conditions: purified L. mexicana pyruvate kinase, enzyme activity, E451W mutant enzyme; series mostly up to 57.5 µM. The method in brief: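 Eight-point qHTS titrations; enzyme 0.2 nM LmPYK (E451W mutant); substrates 0.5 mM PEP, 0.1 mM ADP; 7 mM MgCl2; 1 h room temperature; PKLight luminescence normalized to neutral control.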

For assay [13], the target named is Pyruvate kinase PKM (Homo sapiens) (UniProt P14618). Briefly: qHTS Assay for Activators of Human Muscle Pyruvate Kinase (AID 954; active means well fitted curve in the direction sought with a large enough effect, not every such curve was filed as active;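 further: 0% = uninhibited enzyme and -100% = no enzyme or full thiadiazolimine inhibition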). The settings on record: purified human muscle pyruvate kinase, luciferase-coupled luminescence, 1 h; series mostly up to 57.5 µM. The method in brief:
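Human PKM2 activity is measured as ATP generation, detected by luciferase-coupled luminescence. The enzyme (0.1 nM) acts on 0.5 mM PEP and 0.1 mM ADP for 1 h at ambient temperature; data are normalized to uninhibited and full-inhibition wells.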

Assay [14] addresses Alpha-galactosidase (Coffea arabica) (UniProt Q42656). Briefly: Counterscreen for Glucocerebrosidase Inhibitors: qHTS Assay for Coffee Bean alpha-Galactosidase at pH 4.5 (AID 957).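 Further: plate controls were enzyme alone for no effect and no enzyme for full effect.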 As to conditions: purified coffee bean alpha-galactosidase, fluorogenic substrate; series mostly up to 76.9 µM. The method in brief: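 Coffee bean enzyme (2 nM) with 80 uM 4-methylumbelliferyl alpha-D-galactopyranoside in 50 mM citric acid, 0.005% Tween-20, pH 4.5, 20 min at room temperature; compounds 0.7 nM–77 uM. Stopped at pH 10, fluorescence 365/440 nm; AC50 from Hill fits.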
For orientation: Counterscreens check selectivity or assay interference.

In assay [15] the target is Alpha-galactosidase A (Homo sapiens) (UniProt P06280). Briefly: Counterscreen for Glucocerebrosidase Inhibitors: qHTS Assay for Human alpha-Galactosidase at pH 4.5 (AID 992). Further: 0% is about no effect. The settings on record: purified enzyme, fluorogenic substrate; series mostly up to 76.9 µM. The gist of the method: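 Quantitative HTS: compounds tested from 0.7 nM up to 77 uM against 2 nM enzyme with 80 uM 4-MU alpha-D-galactopyranoside. The 20 min room-temperature reaction is stopped with 1M NaOH/1M glycine, pH 10.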

For assay [16], the target named is alpha-glucosidase (Oryza sativa, rice) (UniProt Q653V4). Briefly: Counterscreen for Glucocerebrosidase Inhibitors: qHTS Assay for Rice alpha-Glucosidase at pH 5.0 (AID 997).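 Further: 0% = full activity with enzyme and -100% = basal without enzyme.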 The settings on record: rice alpha-glucosidase enzyme activity; series mostly up to 76.9 µM. The gist of the method:
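Rice alpha-glucosidase (4 nM final) with 400 uM 4-methylumbelliferyl-alpha-D-glucopyranoside in citrate buffer pH 5.0, 20 min at room temperature, stopped at pH 10; fluorescence 365/440 nm, compounds 0.7 nM–77 uM, AC50 from Hill fits.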

Assay [17] has as its target Alpha-galactosidase (Coffea arabica) (UniProt Q42656). Briefly: Counterscreen for Glucocerebrosidase Inhibitors: qHTS Assay for Coffee Bean alpha-Galactosidase at pH 5.9 (AID 998).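 Further: plate controls were uninhibited enzyme for no effect and no-enzyme basal signal for full effect.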 The settings on record: coffee bean alpha-galactosidase enzyme assay; series mostly up to 76.9 µM. The gist of the method:
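Compounds were titrated from 0.7 nM to 77 uM against green coffee bean alpha-galactosidase (2 nM) using 80 uM fluorogenic 4-methylumbelliferyl substrate. After 20 min at room temperature, reactions were stopped at pH 10 and read by fluorescence.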

Assay [18] in a line: qHTS Assay for Identification of Small Molecule Agonists for Thrombopoietin (TPO) Signaling Pathway (AID 917). Further: on the % scale 0 is the no-effect control and ±100 the full control effect. The settings on record: TPO signaling pathway reporter cells, agonist qHTS; series mostly up to 38.5 µM. The gist of the method:
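Luminescence from a Glycoprotein IIb promoter–driven luciferase reporter served as read-out in murine Ba/F3 cells carrying the human TPO receptor. Cells, deprived of IL-3 overnight, received compounds with 26 pM TPO and were incubated 24 hrs at 37 C.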

Assay [19] concerns the target Muscarinic acetylcholine receptor M1 (Rattus norvegicus) (UniProt P08482). Briefly: qHTS Assay for Antagonists of Acetylcholine Muscarinic M1 Receptor: Measurement of IP-One Response (AID 944). Further: nearly all actives have a fitted effect of over 75% in size. As to conditions: CHO-M1 cells, IP-One HTRF, antagonist mode; series mostly up to 46.1 µM. The gist of the method: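 CHO cells stably expressing rat M1, pretreated 10 min with compound, then stimulated 30 min with carbachol at EC80 (200 nM) in LiCl-containing buffer pH 7.4; IP1 accumulation read by HTRF competition (665/620 nm).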

Sequence of Glucocorticoid receptor (Homo sapiens) (P04150 whole entry, looked up): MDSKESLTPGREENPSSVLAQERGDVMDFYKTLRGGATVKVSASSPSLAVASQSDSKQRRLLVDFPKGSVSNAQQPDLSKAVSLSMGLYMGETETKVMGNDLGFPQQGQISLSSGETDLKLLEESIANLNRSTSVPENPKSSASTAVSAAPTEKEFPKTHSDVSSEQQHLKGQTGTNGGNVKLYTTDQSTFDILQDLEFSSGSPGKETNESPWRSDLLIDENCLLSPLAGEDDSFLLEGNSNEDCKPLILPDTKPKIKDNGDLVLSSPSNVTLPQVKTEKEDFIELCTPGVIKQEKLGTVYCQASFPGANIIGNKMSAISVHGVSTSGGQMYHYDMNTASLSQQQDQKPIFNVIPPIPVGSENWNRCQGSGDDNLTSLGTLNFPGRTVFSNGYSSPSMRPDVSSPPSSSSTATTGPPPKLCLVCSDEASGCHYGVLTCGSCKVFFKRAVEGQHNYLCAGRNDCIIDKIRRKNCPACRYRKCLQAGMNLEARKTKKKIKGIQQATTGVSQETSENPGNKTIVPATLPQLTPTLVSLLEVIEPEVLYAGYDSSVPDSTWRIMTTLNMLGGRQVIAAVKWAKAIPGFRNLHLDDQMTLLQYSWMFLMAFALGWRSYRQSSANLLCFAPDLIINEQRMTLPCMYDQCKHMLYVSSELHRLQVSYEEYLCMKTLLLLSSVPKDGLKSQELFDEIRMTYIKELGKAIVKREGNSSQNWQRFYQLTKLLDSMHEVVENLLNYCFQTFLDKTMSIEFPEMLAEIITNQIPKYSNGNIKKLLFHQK
Sequence of Pyruvate kinase (Leishmania mexicana) (Q27686 2-499 E452W): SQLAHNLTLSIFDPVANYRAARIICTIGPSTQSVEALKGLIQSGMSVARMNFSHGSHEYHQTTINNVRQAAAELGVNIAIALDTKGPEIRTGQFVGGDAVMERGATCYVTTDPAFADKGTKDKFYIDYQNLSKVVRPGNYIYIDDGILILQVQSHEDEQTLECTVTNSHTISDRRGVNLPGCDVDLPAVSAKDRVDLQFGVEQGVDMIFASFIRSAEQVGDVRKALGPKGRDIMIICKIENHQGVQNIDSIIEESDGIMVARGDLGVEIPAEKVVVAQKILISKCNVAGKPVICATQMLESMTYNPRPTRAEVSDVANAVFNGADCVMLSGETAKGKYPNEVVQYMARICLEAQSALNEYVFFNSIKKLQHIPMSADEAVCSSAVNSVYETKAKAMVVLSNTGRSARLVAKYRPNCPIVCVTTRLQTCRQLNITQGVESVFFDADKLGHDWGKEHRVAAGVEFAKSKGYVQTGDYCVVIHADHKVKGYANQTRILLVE
Sequence of Alpha-galactosidase A (Homo sapiens) (P06280 whole entry, looked up): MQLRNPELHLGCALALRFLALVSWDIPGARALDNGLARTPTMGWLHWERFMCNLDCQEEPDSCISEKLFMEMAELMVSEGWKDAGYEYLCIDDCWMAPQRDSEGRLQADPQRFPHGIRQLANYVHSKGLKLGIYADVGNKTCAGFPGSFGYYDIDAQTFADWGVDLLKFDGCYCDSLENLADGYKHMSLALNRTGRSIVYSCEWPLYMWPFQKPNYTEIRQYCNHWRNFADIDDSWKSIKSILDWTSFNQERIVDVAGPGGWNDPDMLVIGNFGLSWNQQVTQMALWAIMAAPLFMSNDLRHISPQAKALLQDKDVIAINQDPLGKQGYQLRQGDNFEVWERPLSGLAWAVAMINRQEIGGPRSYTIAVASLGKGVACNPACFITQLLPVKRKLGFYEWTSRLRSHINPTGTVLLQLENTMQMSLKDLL
Sequence of Guanine nucleotide-binding protein G(i) subunit alpha-1 (Homo sapiens) (P63096 whole entry, looked up): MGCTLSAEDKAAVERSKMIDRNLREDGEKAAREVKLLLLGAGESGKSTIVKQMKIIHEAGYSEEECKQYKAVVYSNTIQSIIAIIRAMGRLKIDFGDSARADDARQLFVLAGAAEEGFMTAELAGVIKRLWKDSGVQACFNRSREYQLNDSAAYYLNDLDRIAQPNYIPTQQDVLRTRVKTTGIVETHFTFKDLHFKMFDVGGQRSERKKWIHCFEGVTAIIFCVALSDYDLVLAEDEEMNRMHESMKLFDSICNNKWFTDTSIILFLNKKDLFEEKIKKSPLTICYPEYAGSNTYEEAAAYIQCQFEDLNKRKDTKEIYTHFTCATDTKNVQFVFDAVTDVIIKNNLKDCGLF
Sequence of Cytochrome P450 1A2 (Homo sapiens) (P05177 whole entry, looked up): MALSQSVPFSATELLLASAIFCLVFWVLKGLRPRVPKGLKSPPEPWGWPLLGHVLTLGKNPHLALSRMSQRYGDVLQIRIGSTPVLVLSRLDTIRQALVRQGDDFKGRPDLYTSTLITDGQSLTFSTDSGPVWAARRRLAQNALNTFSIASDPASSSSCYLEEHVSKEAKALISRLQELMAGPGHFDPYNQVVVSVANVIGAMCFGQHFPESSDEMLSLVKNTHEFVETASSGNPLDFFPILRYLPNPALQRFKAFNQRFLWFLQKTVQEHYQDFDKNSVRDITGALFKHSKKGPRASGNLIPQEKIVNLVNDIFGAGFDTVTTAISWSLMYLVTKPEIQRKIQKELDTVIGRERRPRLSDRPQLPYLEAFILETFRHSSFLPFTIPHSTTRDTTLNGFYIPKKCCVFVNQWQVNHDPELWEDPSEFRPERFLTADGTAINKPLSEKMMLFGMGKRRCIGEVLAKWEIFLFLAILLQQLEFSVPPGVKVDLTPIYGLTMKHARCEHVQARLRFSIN
Sequence of Pyruvate kinase PKM (Homo sapiens) (P14618 whole entry, looked up): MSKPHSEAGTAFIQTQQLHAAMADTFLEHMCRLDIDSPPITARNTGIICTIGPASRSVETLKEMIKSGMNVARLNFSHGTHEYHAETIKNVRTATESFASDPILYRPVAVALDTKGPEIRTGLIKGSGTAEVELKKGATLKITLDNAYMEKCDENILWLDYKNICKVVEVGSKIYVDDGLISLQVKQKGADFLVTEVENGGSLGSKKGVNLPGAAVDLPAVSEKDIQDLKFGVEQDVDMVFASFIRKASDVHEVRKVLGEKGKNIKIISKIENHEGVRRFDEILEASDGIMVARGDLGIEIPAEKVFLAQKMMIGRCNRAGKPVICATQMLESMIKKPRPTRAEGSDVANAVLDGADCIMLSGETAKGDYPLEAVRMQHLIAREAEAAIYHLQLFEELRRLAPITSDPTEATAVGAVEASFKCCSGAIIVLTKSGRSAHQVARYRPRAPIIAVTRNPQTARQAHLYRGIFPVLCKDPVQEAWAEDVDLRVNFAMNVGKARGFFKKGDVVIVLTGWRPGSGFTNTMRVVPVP
Sequence of Alpha-galactosidase (Coffea arabica) (Q42656 whole entry, looked up): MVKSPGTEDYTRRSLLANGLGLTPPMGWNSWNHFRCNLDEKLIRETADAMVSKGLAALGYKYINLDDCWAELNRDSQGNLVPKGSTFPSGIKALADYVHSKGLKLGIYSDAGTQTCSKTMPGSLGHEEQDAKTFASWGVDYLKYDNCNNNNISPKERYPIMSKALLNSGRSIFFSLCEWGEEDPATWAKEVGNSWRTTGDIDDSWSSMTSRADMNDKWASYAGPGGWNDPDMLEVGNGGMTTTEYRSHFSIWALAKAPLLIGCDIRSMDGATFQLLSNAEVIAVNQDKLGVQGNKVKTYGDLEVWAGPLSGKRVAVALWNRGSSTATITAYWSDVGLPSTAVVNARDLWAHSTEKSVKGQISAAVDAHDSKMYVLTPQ
Sequence of 3',5'-cyclic-AMP phosphodiesterase 4B (Homo sapiens) (Q07343 whole entry, looked up): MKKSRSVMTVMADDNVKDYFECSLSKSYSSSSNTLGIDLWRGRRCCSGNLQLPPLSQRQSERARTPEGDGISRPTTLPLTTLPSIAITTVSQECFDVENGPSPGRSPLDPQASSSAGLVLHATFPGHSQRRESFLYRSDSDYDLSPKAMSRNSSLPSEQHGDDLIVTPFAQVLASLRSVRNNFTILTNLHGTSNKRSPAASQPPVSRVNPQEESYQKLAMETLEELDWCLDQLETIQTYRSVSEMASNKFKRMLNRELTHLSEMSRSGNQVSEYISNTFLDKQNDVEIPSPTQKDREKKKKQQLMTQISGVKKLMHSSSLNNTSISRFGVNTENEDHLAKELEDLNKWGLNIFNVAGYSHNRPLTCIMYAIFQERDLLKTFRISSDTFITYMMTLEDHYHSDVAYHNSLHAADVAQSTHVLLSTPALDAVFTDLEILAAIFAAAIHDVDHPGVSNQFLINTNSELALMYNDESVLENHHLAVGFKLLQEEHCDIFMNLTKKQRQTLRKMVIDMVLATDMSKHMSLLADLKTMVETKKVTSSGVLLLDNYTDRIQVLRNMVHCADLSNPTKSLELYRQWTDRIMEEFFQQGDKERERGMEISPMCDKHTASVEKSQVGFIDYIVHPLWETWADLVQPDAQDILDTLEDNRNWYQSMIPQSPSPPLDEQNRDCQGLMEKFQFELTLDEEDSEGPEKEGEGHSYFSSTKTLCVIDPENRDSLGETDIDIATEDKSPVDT
Sequence of Muscarinic acetylcholine receptor M1 (Rattus norvegicus) (P08482 whole entry, looked up): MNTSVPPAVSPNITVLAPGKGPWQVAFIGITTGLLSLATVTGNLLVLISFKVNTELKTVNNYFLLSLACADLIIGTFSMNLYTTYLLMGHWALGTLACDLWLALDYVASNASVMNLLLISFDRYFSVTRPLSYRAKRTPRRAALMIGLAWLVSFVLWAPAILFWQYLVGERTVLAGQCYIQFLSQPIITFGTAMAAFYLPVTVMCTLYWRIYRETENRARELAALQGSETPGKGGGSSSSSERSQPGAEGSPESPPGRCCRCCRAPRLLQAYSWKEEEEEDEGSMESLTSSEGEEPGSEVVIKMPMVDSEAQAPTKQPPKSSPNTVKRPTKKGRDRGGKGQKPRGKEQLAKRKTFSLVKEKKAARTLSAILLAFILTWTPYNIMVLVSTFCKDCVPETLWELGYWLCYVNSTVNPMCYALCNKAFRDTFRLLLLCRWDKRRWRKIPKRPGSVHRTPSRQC

For `O=C(O)CN1C(=O)CN=C(c2ccccn2)c2cc(Cl)ccc21`, the activity change, negative = inhibition is 0.0967% in [1], -1.6% in [3] and 3.65% [at 11.4 µM] in [7]. In addition, the Potency is 1.26 µM (active) in assay [2], more than 46 µM in assay [5] and more than 9.22 µM in [6]. Besides, the activity, negative = inhibition in [4] is 6.14%. For the same compound, in [8], the call was inactive.

`CC(C)[C@@]1(NC(=O)[C@@H]2C=C3c4cccc5[nH]cc(c45)C[C@@H]3N(C)C2)O[C@]2(O)[C@H]3CCCN3C(=O)[C@H](Cc3ccccc3)N2C1=O`: the activity change, negative = inhibition is -14% [at 38 µM] in assay [1] and 4.28% [at 38 µM] in assay [3]. The Potency in [2] is 10 µM (active); in assay [5], more than 46 µM; in assay [6] it was more than 46 µM. Moreover, the activity, negative = inhibition in assay [4] is 8.76% [at 38 µM]. Moreover, the Potency result in assay [7] and in assay [9] was “inactive” throughout. In addition, in [8], the result was inactive.

`CCn1cnc2c(Nc3cccc(Cl)c3)nc(N[C@@H]3CCCC[C@H]3N)nc21`: the activity change, negative = inhibition was -111% [at 38 µM] (active) in [1] and -119% [at 38 µM] (active) in assay [3]. Also, the Potency in assay [2] is 15.8 µM (active); in assay [5] it was more than 46 µM; in [6], more than 46 µM. The activity, negative = inhibition in assay [4] was -30.2% [at 38 µM] (active). For the same compound, the Potency entry in assay [7], in assay [11] and in assay [9] was “inactive” throughout. Moreover, the compound was classed as inactive in [8], in assay [10], in assay [12], in assay [13], in [14] and in assay [15]. The compound was classed as inactive in assay [16] and in assay [17].

`c1ccc2c(c1)Sc1ccccc1N2C[C@H]1CN2CCC1CC2`: the activity change, negative = inhibition in [1] is 24.9%; in assay [3], -73.4% (active); in assay [7] it was 3.89% [at 11.4 µM]. Also, the Potency entry in assay [2] was “inactive”. Further, the activity, negative = inhibition in assay [4] was 9.78%. Also, the Potency is more than 46 µM in assay [5] and more than 9.22 µM in assay [6]. Besides, in assay [8], the call was inactive.

On to `CO[C@@H]1CC=C2CCN3CCC4=C(CC(=O)OC4)[C@]23C1`, for which the activity change, negative = inhibition in [1] is 6.22% [at 38 µM]; in assay [3], -0.774% [at 38 µM]. Also, the Potency result in assay [2], in assay [7], in [11] and in assay [19] was “inactive” each time. In addition, the activity, negative = inhibition in assay [4] was -4.68% [at 38 µM]. Further, the Potency in assay [5] and in assay [6] was more than 46 µM each time. Besides, the compound was called inactive in [8], in assay [10], in assay [18], in [12], in assay [13] and in assay [14]. Also, the compound was called inactive in assay [15], in assay [16] and in assay [17].

As to `C[C@@H]1O[C@H]1P(=O)(O)O`, the activity change, negative = inhibition was 0.559% [at 38 µM] in [1] and 6.57% [at 38 µM] in assay [3]. Moreover, the Potency entry in assay [2], in assay [7] and in assay [19] was “inactive” each time. For the same compound, in assay [4], the activity, negative = inhibition is 22.2% [at 38 µM]. The Potency in assay [5] and in [6] was more than 46 µM each time. Besides, the compound was called inactive in [8], in assay [10], in assay [18], in [12], in assay [13] and in assay [14]. In addition, the call in assay [15], in [16] and in assay [17] was inactive.

(Values after PubChem BioAssay (NCATS).)
